# Data from ChEMBL document CHEMBL1961873, “Compounds: GSK PKIS; Assays: Nanosyn kinase panel” (2012).
# Key:
# [1] = target: Sphingosine kinase 1 (Homo sapiens) (UniProt Q9NYA1); conditions: at 1 µM;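 note: mean SPHK1 inhibition value reported from the GSK PKIS kinase panel screen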
# [2] = target: T1, Sphingosine kinase 2 (Homo sapiens) (UniProt Q9NRA0); conditions: at 0.1 µM
# T1 sequence (whole entry): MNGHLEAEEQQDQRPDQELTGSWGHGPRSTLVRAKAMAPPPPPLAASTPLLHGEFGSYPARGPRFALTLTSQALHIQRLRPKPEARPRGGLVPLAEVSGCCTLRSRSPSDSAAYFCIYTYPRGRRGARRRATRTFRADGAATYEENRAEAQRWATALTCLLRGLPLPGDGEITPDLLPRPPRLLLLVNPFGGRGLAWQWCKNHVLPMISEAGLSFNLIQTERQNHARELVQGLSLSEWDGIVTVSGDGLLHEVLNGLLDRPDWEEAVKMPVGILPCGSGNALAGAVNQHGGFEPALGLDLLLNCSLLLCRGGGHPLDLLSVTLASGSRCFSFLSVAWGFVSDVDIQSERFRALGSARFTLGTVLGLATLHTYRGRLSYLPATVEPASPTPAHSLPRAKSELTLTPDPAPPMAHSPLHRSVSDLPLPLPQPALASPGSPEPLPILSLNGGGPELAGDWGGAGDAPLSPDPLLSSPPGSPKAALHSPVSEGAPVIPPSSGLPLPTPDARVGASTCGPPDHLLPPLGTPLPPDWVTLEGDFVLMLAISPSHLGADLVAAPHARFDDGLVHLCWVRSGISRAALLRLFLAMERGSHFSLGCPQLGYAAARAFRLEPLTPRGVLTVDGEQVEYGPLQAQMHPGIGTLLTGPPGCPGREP
# [3] = target: T1, Sphingosine kinase 2 (Homo sapiens); conditions: at 1 µM
# [4] = target: Casein kinase II subunit alpha (Homo sapiens) (UniProt P68400); conditions: at 0.1 µM
# Sequence of Casein kinase II subunit alpha (Homo sapiens) (P68400 whole entry, looked up): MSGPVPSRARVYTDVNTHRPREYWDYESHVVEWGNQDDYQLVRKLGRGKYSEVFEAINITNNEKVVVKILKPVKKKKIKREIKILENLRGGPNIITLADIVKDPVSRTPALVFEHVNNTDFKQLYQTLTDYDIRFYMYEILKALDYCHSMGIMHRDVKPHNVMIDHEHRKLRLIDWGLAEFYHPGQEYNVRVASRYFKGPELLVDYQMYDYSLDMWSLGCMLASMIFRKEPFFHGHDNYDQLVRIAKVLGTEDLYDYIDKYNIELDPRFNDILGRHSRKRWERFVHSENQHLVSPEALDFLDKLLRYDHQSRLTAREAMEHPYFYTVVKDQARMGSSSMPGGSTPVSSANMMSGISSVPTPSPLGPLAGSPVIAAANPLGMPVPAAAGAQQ
# [5] = target: Casein kinase II subunit alpha (Homo sapiens) (UniProt P68400); conditions: at 1 µM
# [6] = target: T2, Inhibitor of nuclear factor kappa-B kinase subunit alpha (Homo sapiens) (UniProt O15111); conditions: at 0.1 µM
# T2 sequence (whole entry): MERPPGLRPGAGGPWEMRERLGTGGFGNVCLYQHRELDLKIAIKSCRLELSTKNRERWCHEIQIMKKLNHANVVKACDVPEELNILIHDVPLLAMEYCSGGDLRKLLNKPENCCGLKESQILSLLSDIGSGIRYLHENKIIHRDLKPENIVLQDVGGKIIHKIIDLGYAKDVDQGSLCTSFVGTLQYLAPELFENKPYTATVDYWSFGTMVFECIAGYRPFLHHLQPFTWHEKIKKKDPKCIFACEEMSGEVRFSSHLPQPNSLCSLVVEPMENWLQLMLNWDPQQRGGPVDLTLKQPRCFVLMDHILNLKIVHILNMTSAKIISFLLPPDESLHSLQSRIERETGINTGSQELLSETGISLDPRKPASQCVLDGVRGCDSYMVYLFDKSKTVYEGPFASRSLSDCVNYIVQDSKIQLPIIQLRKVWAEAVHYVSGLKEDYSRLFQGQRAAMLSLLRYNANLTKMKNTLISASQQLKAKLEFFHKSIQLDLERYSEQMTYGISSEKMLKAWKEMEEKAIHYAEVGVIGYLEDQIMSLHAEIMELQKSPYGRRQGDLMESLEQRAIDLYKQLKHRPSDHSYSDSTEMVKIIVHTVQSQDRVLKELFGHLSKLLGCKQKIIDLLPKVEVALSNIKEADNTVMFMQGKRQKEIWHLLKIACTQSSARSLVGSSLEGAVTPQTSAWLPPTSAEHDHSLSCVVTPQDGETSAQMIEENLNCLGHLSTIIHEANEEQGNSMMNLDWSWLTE
# [7] = target: T2, Inhibitor of nuclear factor kappa-B kinase subunit alpha (Homo sapiens); conditions: at 1 µM
# [8] = target: T3, Inhibitor of nuclear factor kappa-B kinase subunit beta (Homo sapiens) (UniProt O14920); conditions: at 0.1 µM
# T3 sequence (whole entry): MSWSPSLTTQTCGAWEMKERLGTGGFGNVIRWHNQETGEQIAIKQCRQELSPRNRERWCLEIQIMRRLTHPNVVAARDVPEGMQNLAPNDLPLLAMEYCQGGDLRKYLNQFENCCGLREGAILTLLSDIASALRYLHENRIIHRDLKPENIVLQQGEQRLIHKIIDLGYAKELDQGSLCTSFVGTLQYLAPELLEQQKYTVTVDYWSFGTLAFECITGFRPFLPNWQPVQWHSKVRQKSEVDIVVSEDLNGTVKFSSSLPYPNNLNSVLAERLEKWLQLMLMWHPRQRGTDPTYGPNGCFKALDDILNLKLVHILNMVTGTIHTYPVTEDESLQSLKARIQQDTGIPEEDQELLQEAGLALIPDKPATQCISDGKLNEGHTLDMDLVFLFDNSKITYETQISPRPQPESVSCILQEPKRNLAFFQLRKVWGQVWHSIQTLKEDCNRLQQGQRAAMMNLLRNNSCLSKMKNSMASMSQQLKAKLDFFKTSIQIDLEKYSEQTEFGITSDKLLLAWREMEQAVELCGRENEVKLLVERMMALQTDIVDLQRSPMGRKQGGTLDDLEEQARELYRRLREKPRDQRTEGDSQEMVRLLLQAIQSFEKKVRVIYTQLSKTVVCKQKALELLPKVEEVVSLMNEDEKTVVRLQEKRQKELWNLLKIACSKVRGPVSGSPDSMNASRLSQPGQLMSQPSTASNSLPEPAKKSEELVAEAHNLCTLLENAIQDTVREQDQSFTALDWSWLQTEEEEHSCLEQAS
# [9] = target: T3, Inhibitor of nuclear factor kappa-B kinase subunit beta (Homo sapiens); conditions: at 1 µM
# [10] = target: T4, Inhibitor of nuclear factor kappa-B kinase subunit epsilon (Homo sapiens) (UniProt Q14164); conditions: at 0.1 µM
# T4 sequence (whole entry): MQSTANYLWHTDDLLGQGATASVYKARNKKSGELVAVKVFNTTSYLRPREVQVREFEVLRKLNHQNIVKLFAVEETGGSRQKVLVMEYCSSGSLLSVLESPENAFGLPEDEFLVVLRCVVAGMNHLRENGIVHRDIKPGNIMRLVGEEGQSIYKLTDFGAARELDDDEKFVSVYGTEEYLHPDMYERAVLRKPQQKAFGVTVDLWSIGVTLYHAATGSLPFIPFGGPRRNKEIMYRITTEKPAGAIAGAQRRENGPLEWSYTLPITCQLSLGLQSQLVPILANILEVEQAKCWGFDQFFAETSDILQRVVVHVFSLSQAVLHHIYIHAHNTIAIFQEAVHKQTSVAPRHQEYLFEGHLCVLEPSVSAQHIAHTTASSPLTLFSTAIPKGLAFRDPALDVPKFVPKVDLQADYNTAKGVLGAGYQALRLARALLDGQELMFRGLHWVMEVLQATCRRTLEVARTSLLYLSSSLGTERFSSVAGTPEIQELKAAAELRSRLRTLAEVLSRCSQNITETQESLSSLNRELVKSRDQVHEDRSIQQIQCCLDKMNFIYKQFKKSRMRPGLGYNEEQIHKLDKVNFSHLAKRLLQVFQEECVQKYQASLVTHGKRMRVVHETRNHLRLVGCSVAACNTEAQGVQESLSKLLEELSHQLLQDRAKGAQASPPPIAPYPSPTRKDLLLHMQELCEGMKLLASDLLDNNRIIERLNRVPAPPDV
# [11] = target: T4, Inhibitor of nuclear factor kappa-B kinase subunit epsilon (Homo sapiens); conditions: at 1 µM
# [12] = target: T5, Serine/threonine-protein kinase Nek1 (Homo sapiens) (UniProt Q96PY6); conditions: at 0.1 µM
# T5 sequence (whole entry): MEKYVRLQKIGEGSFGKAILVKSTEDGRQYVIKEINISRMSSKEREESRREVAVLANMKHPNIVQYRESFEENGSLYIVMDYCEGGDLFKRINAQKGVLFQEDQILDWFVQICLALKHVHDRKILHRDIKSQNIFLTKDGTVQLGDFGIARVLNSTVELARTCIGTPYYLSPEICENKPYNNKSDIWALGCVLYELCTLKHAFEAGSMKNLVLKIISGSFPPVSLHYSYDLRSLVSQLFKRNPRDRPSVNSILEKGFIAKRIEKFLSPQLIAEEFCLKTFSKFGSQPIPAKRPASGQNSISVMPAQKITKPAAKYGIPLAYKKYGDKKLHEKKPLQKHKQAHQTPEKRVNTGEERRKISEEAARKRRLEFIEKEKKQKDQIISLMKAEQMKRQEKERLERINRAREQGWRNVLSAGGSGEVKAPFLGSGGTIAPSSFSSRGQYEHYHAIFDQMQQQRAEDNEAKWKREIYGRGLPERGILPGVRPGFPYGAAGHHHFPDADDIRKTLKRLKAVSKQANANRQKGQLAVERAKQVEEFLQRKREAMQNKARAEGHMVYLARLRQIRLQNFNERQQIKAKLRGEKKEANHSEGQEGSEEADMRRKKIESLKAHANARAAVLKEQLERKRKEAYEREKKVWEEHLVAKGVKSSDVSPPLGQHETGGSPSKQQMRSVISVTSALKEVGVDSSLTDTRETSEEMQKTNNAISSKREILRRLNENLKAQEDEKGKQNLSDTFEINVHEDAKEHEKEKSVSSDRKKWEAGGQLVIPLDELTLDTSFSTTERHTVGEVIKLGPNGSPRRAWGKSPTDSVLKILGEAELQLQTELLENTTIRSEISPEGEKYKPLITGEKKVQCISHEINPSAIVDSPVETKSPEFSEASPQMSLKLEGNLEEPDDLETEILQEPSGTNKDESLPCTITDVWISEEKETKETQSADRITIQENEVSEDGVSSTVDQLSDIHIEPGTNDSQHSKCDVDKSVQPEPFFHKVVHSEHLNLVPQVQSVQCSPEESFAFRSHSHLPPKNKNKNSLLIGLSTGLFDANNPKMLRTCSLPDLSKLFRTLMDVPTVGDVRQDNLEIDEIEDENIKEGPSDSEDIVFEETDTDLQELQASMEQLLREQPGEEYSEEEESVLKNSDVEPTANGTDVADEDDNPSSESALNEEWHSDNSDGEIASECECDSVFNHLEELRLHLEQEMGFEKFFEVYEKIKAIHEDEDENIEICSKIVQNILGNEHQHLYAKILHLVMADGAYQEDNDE
# [13] = target: T5, Serine/threonine-protein kinase Nek1 (Homo sapiens); conditions: at 1 µM
# [14] = target: T6, Serine/threonine-protein kinase Nek2 (Homo sapiens) (UniProt P51955); conditions: at 0.1 µM
# T6 sequence (whole entry): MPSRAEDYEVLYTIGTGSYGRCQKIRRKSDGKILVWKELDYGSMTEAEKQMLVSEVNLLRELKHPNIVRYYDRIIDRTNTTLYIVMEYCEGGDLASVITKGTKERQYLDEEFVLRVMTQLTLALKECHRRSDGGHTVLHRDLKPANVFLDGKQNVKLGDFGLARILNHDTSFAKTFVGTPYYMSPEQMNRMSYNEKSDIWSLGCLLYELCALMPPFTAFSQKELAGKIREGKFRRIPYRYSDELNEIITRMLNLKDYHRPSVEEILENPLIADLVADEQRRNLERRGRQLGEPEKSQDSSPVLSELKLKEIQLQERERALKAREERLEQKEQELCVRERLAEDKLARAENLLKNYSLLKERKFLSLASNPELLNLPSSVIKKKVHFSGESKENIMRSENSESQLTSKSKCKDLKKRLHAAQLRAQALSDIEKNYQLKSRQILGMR
# [15] = target: T6, Serine/threonine-protein kinase Nek2 (Homo sapiens); conditions: at 1 µM
# [16] = target: Serine/threonine-protein kinase Nek6 (Homo sapiens) (UniProt Q9HC98); conditions: at 0.1 µM
# Sequence of Serine/threonine-protein kinase Nek6 (Homo sapiens) (Q9HC98 whole entry): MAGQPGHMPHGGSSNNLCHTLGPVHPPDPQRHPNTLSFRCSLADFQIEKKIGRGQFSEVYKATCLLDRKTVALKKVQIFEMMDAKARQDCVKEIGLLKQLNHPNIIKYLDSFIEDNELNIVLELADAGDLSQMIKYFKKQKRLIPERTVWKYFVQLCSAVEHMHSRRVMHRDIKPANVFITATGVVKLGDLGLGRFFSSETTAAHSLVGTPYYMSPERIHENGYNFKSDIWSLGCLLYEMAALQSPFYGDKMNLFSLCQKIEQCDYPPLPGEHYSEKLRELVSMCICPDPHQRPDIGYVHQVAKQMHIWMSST
# [17] = target: Serine/threonine-protein kinase Nek6 (Homo sapiens) (UniProt Q9HC98); conditions: at 1 µM
# [18] = target: Serine/threonine-protein kinase Nek7 (Homo sapiens) (UniProt Q8TDX7); conditions: at 0.1 µM
# Sequence of Serine/threonine-protein kinase Nek7 (Homo sapiens) (Q8TDX7 whole entry, looked up): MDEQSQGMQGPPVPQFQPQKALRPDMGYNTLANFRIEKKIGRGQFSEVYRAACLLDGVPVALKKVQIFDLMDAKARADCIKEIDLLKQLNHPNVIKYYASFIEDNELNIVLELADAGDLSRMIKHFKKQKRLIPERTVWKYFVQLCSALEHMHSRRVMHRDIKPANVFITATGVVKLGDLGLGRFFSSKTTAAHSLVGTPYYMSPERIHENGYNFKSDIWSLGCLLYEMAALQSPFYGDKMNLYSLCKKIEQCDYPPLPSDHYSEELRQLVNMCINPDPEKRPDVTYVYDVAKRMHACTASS
# [19] = target: Serine/threonine-protein kinase Nek7 (Homo sapiens) (UniProt Q8TDX7); conditions: at 1 µM
# [20] = target: T7, Serine/threonine-protein kinase Nek9 (Homo sapiens) (UniProt Q8TD19); conditions: at 0.1 µM;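 note: reported value is the mean percent inhibition of NEK9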
# T7 sequence (whole entry): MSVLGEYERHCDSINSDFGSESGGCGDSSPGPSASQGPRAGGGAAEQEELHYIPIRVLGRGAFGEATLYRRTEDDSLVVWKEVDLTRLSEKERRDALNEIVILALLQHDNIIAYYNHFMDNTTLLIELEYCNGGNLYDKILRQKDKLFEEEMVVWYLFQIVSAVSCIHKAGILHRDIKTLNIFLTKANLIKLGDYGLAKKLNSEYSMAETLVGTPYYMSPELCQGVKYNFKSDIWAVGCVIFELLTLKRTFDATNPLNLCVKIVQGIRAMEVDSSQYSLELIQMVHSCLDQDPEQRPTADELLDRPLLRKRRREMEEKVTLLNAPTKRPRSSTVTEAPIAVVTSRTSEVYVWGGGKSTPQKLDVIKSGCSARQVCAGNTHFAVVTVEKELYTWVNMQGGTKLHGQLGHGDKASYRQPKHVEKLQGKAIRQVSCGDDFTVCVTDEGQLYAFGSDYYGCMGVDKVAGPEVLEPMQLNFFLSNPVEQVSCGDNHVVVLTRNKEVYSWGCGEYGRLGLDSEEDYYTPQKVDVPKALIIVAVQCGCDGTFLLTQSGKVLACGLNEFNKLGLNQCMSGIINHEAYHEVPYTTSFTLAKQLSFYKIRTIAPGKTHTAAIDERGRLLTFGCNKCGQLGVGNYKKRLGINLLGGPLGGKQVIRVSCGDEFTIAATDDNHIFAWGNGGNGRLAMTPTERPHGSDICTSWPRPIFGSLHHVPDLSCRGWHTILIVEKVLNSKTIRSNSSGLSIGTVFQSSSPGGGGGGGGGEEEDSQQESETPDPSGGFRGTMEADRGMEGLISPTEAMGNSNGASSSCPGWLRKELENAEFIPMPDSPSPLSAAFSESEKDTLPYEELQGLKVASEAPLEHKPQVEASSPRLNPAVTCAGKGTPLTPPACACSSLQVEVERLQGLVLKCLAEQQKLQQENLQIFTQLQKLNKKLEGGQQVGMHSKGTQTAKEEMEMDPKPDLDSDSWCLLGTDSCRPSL
# Sequence of Sphingosine kinase 1 (Homo sapiens) (Q9NYA1 whole entry): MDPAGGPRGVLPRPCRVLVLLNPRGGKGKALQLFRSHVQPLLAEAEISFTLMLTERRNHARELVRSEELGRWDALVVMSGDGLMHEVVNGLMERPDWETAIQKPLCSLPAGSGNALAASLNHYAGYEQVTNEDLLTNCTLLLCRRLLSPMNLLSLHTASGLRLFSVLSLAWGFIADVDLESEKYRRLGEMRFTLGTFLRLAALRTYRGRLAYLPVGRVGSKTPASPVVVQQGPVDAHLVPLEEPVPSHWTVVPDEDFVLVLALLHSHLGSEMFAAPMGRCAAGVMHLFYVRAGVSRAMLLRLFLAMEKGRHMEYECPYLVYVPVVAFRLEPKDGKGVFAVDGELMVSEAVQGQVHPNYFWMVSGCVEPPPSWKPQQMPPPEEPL
Structure (SMILES),inhibition [1] [%],inhibition [2] [%],inhibition [3] [%],inhibition [4] [%],inhibition [5] [%],inhibition [6] [%],inhibition [7] [%],inhibition [8] [%],inhibition [9] [%],inhibition [10] [%],inhibition [11] [%],inhibition [12] [%],inhibition [13] [%],inhibition [14] [%],inhibition [15] [%],inhibition [16] [%],inhibition [17] [%],inhibition [18] [%],inhibition [19] [%],inhibition [20] [%]
OCc1ccc(-c2nc(-c3ccccn3)c(-c3ccc4c(c3)OCO4)[nH]2)cc1,-4.68,-0.11,0.5,2.74,-0.37,6.97,8.08,5.29,4.72,4.91,5.41,2.17,2.95,5.76,4.54,2.18,0.25,3.26,2.28,5.12
Nc1ccc(C#Cc2cncnc2Nc2ccc(OCc3cccc(F)c3)c(Cl)c2)cc1,-2.59,-3.76,0,4.6,2.02,0.36,2.27,4.1,4.66,3.63,4.07,3.38,2.7,3.5,3.39,2.73,0.63,1.31,1.32,3.62
